# In PubChem BioAssay (NCI):
# This is part of a sample that, as a whole, favours compounds with a hit. Of some 79,000 tested, about 15% had one in any assay. Values without a mark were called inactive. Activity calls are given as the source filed them. No stated cut-off is given here; in the data, active means growth inhibition above about 70%; inactive means the rest.
# Assays:
# [1] = NCI Yeast Anticancer Drug Screen. Data for the rad50 strain (AID 155);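 further: 0% = growth of vehicle-only cultures of the same strain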; settings: S. cerevisiae rad50 strain growth inhibition, stronger effect = higher value
# Outline: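 Inhibition values express reduced yeast growth in compound-treated cultures relative to vehicle-treated controls.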
# [2] = NCI Yeast Anticancer Drug Screen. Data for the mec2-1 strain (AID 157); settings: S. cerevisiae mec2-1 strain, stronger effect = higher value
# Outline: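 Cells of the genetically defined mec2-1 yeast strain are incubated with test compound. Inhibition of growth is calculated against vehicle-treated controls.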
# [3] = NCI Yeast Anticancer Drug Screen. Data for the sgs1 mgt1 strain (AID 161);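 further: 0% = growth of cultures given vehicle only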; settings: S. cerevisiae sgs1 mgt1 strain, stronger effect = higher value
# Outline: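 Read-out: growth inhibition vs vehicle controls. Cells: mutant yeast strain deficient in DNA damage repair.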
# [4] = NCI Yeast Anticancer Drug Screen. Data for the cln2 rad14 strain (AID 165);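 further: 0% = growth equal to vehicle treated cultures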; settings: S. cerevisiae cln2 rad14 strain, stronger effect = higher value
# Outline: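 The screen exposed genetically defined yeast (cln2 rad14) to test compounds and scored growth inhibition relative to vehicle-treated controls.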
# [5] = NCI Yeast Anticancer Drug Screen. Data for the bub3 strain (AID 167); settings: S. cerevisiae bub3 mutant strain, stronger effect = higher value
# Outline: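 Steps: expose the mutant yeast strain to compound; grow alongside vehicle-treated cultures; measure growth; express inhibition against the vehicle cultures.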
# [6] = NCI Yeast Anticancer Drug Screen. Data for the mlh1 rad18 strain (AID 175); settings: S. cerevisiae mlh1 rad18 strain growth inhibition, stronger effect = higher value
# Outline: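 Compound-treated yeast growth, normalised to vehicle controls. Strain bears defined DNA repair mutations.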
# [7] = at 5.0 µM (retest, dose inferred, filed as 0.5)
# [8] = at 50.0 µM (retest, dose inferred, filed as 5.0)
Structure (SMILES),"growth inhibition [1, 7]","growth inhibition [1, 8]",growth inhibition ([1]; at 50.0 µM),"growth inhibition [2, 7]","growth inhibition [2, 8]",growth inhibition ([2]; at 50.0 µM),"growth inhibition [3, 7]","growth inhibition [3, 8]",growth inhibition ([3]; at 50.0 µM),"growth inhibition [4, 7]","growth inhibition [4, 8]",growth inhibition ([4]; at 50.0 µM),"growth inhibition [5, 7]","growth inhibition [5, 8]",growth inhibition ([5]; at 50.0 µM),"growth inhibition [6, 7]","growth inhibition [6, 8]",growth inhibition ([6]; at 50.0 µM)
NC(=O)N/N=C/c1ccc(Cl)s1,4%,42%,94.4% (active),4%,21%,59%,2%,31%,88.8% (active),-1%,10%,52.5%,3%,35%,82.5% (active),1%,31%,89.2% (active)
COc1cccc2c1C(=O)c1c(O)c3c(c(O)c1C2=O)CC(O)(C(=O)CO)CC3OC1CC(N)C(O)C(C)O1.[Cl][Pt+2][Cl].[NH2-].[NH2-] (centres undefined),12%,85% (active),74.5% (active),9%,47%,49.5%,11%,83% (active),78% (active),8%,87% (active),43.5%,0%,56%,34.5%,29%,94% (active),88.7% (active)
Fc1ccc(OCCC(Cn2ccnc2)c2ccc(Cl)cc2Cl)cc1 (centres undefined),82% (active),99% (active),98.7% (active),56%,91% (active),99.8% (active),71% (active),96% (active),95.2% (active),61%,92% (active),94.7% (active),83% (active),94% (active),99.2% (active),55%,99% (active),95.1% (active)
BrC1=CC(Br)=C2N=C(C(Br)(Br)Br)N=C3N=C(C(Br)(Br)Br)N=C1N32,27%,97% (active),99% (active),15%,98% (active),99.5% (active),20%,99% (active),99.8% (active),5%,97% (active),98.2% (active),0%,97% (active),99.2% (active),30%,97% (active),99% (active)
Nc1ccccc1N=Cc1ccccc1O,-12%,54%,66.2%,-4%,76% (active),41.2%,-8%,91% (active),0.4%,-18%,55%,22.8%,-12%,63%,5.85%,3%,80% (active),69.3%
Cc1ccccc1NC(=S)Nc1ccccc1O,-4%,81% (active),97.2% (active),-2%,87% (active),94.4% (active),0%,82% (active),90.8% (active),-5%,63%,-27.8%,20%,98% (active),98.3% (active),-3%,71% (active),95.1% (active)
CN1C(=O)C(C2C(=O)N(C)C(=O)N(C)C2=O)C(=O)N(C)C1=O,13%,-3%,2.95%,2%,0%,0.9%,0%,-11%,12.2%,2%,4%,39.4%,0%,-2%,-2.2%,1%,-2%,8.55%
CCOC(=O)C(C#N)NC(C)=O (centres undefined),3%,1%,68%,0%,1%,49.3%,0%,1%,75.4% (active),-1%,0%,3.05%,0%,-5%,69%,3%,3%,57.8%
CC(O)C1CCCC[N+]1(C)C (centres undefined),1%,-3%,0.05%,5%,8%,-6.9%,-1%,-36%,51.5%,-5%,-6%,-7.6%,-11%,-8%,9.45%,-17%,-3%,-18.6%
Nc1ccc(Cl)c2ccccc12,-1%,42%,84.2% (active),-4%,20%,76.8% (active),-5%,12%,71.2% (active),40%,26%,53.5%,6%,48%,57.9%,-4%,33%,74.5% (active)
Clc1ccc(CN2COc3c(cc(Cl)c4cccnc34)C2)cc1,4%,71% (active),7.5%,1%,56%,63.3%,1%,99% (active),16.5%,1%,99% (active),98.8% (active),-6%,55%,99.2% (active),-7%,99% (active),24.1%
CCC(C)(C)c1ccc(OC(=O)C(C)OC(C)=O)cc1 (centres undefined),12%,33%,82% (active),-5%,48%,84.9% (active),0%,68%,88% (active),1%,21%,49.9%,-5%,53%,87.2% (active),-10%,46%,86.7% (active)
O=C1COC(=O)/C1=C\C=C\c1ccccc1,5%,55%,95.6% (active),8%,84% (active),91% (active),13%,78% (active),99% (active),1%,94% (active),95.4% (active),-5%,43%,97.2% (active),2%,68%,99% (active)
